# Bioassay records from PubChem BioAssay.
# Compounds with a hit are over-represented: about 1.3% of the library has one in this group of screens.
# Vaccinia mCherry: qHTS for Stage-Specific Inhibitors of Vaccinia Orthopoxvirus: mCherry Reporter Primary qHTS. Vaccinia virus mCherry reporter infection, fluorescence. Potency, µM (series often up to 36.5 µM), inactives show at the highest dose activity change, negative = inhibition, usual class: inhibitors. 310,000 tested, 0.63% active. AID 720579, 2013; calls by dose curve; tested in A549 cells; also: % is scaled to controls: 0 for no effect and ±100 for the full control effect; nearly all actives have a fitted effect of over 35% in size
# Vaccinia Venus: qHTS for Stage-Specific Inhibitors of Vaccinia Orthopoxvirus: Venus Reporter Primary qHTS; Vaccinia virus Venus reporter expression, fluorescence; Potency, µM (series often up to 36.5 µM), inactives show at the top dose activity change, negative = inhibition, most hits filed as inhibitors; 330,000 tested, 0.46% active; AID 720580, 2013; calls by dose curve; tested in A549 cells; also: % is scaled to controls: 0 for no effect and ±100 for the full control effect; nearly all actives have a fitted effect of over 30% in size
# SARS PLpro yeast: qHTS of Yeast-based Assay for SARS-CoV PLP; S. cerevisiae expressing SARS-CoV PLpro, growth rescue; 330,000 tested, 0.19% active; Potency, µM (titrated, usually from 32.9 µM), for the others: top-dose activity, positive = growth rescue, most hits filed as activators; calls by dose curve; also: 0% is about no effect; nearly all actives have a fitted effect of over 55% in size
# AmpC inh no detg: qHTS Inhibitors of AmpC Beta-Lactamase (assay without detergent); AmpC nitrocefin hydrolysis, absorbance 480 nm, 0.0001% Triton; Potency, µM (titrated, usually from 57.1 µM), inactives show top-dose activity change, negative = inhibition, actives largely listed as inhibitors; 330,000 tested, 0.52% active;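 also: plate controls were no compound for no effect and no enzyme for full effect; nearly all actives have a fitted effect of over 20% in size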
# Target sequence (P00811 whole entry, looked up): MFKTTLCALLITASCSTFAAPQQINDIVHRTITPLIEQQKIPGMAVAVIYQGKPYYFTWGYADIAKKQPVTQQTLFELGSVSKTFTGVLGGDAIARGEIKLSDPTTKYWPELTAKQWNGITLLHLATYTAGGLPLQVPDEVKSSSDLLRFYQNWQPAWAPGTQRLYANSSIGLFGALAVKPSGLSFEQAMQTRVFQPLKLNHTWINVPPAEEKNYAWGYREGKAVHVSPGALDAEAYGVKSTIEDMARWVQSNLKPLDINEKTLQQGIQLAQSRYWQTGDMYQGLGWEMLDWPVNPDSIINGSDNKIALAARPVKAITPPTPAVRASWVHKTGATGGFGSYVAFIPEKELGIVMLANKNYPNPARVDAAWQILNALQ
#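 20 mM phosphate pH 7.0 + 0.01% (detergent screen) or 0.0001% Triton X-100; 5.3 nM AmpC reagent; cpd preinc 15 min RT; nitrocefin (800 uM stock) to start; A480 q20 s × 4 min; Activity was normalised to no-enzyme and no-compound control wells.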
# AmpC detergent: qHTS Inhibitors of AmpC Beta-Lactamase (assay with detergent); AmpC hydrolysis of nitrocefin, absorbance 480 nm, 0.01% Triton; Potency, µM (doses to about 114 µM), without a hit: at the highest dose activity change, negative = inhibition, hits mostly inhibitors; 370,000 tested, 0.041% active; AID 485294, 2010;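 also: 0% = no-compound wells and -100% = no-enzyme wells; nearly all actives have a fitted effect of over 25% in size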
#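 AmpC (5.3 nM in the dispensed reagent) in 20 mM phosphate pH 7.0 with 0.01% (detergent screen) or 0.0001% Triton X-100 was preincubated with compounds for 15 min at room temperature. Nitrocefin was then added from an 800 uM solution, and hydrolysis was followed at 480 nm.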
# * hit, by the source's call; i = inactive; ? = inconclusive; . = no result shown. Unless noted, calls follow the shape of the dose curve; as a rule, active = well fitted curve in the direction sought with a large enough effect; inconclusive = small, poorly fitted or top-dose-only effect, or another doubt; inactive = no such curve, though single readings can be large; an effect the other way counts as inactive or inconclusive. Potency is read from the fitted curve at half-maximal effect.
SMILES,Vaccinia mCherry,Vaccinia Venus,SARS PLpro yeast,AmpC inh no detg,AmpC detergent
CCOc1ccc(NS(=O)(=O)c2cc(NC(=O)c3cccc(C)c3)ccc2Cl)cc1,?,13µM*,7%,-27%,8%
O=C(Nc1ccc(S(=O)(=O)N2CCCC2)cc1)c1ccc([N+](=O)[O-])o1,.,.,-5%,-20%,.
Cc1oc(-c2ccccc2NC(=O)c2cccnc2)nc1CNC(=O)C1CCCCCN1C (configuration not stated),i,-12%,.,.,.
CCc1noc(C)c1C(=O)N1CCOc2ccc(CN3CCN(c4ccccn4)CC3)cc2C1,-11%,-8%,.,.,.
CC(C)C(=O)NCC1CCC2(CCN(Cc3ccc(-c4cccc(Cl)c4)o3)CC2)O1 (configuration not stated),i,-5%,.,.,.
Cc1cccc(NC(=O)/C(C#N)=C/c2cn(CC(=O)NCc3ccco3)c3ccccc23)c1C,-18%,-28%,4%,14µM*,-12%
Nc1ccc[n+](CC(=O)c2ccc(F)cc2)c1,34%,310%,.,.,.
COC(=O)C1=CN(c2ccc(F)cc2)C(N)=C(C#N)C1c1cccc(OC)c1OC (configuration not stated),?,-21%,.,.,.
CCCOc1ccc(N2C(=O)CC(NCc3cccs3)C2=O)cc1 (configuration not stated),.,11µM*,-21%,-10%,-10%
S=c1[nH]c(-c2ccccc2)cn1/N=C/c1ccccc1Br,-18%,-28%,-4%,-44%,0%
O=[N+]([O-])c1cccc(S(=O)(=O)c2ccc(N3CCCCC3)c([N+](=O)[O-])c2)c1,i,-16%,-3%,-44%,-5%
O=C(COc1ccccc1)Nc1nnc(-c2ccc3c(c2)CCCC3)o1,-25%,-29%,?,10µM*,?
CCc1ccc(CNCCc2ccc(F)cc2)cc1,-8%,-27%,8%,-10%,?
COc1ccc(OC)c(/C=C/C(=O)N2C(=O)c3cccc(N)c3C2=O)c1,-26%,-13%,-19%,32µM*,-2%
NCCc1ccc(OCc2ccccc2)c(OCc2ccccc2)c1,18µM*,?,-2%,62%,-12%
COc1cc(C(=O)Nc2ccc(OCc3cc(=O)n4cccc(C)c4n3)cc2)cc(OC)c1OC,8.9µM*,?,.,.,0%
COc1ccc(C2=NN(c3nc(-c4ccccc4)c(CC(=O)O)s3)C(c3ccco3)C2)cc1 (configuration not stated),i,26%,-7%,14µM*,-14%
C[C@@H]1O[C@@H](O[C@H]2C[C@@H](O)[C@]3(CO)[C@H]4[C@H](O)C[C@]5(C)[C@@H](C6=CC(=O)OC6)CC[C@]5(O)[C@@H]4CC[C@]3(O)C2)[C@H](O)[C@H](O)[C@H]1O,0.5µM*,0.63µM*,-4%,-18%,?
COc1ccc2cc(CN(C(=O)c3cc(C)nn3C)C3CC3)c(-c3ccc(Cl)cc3)nc2c1,i,-15%,.,.,.
C=C1C(=O)[C@@]23[C@H](O)C[C@@H]4C(C)(C)CC[C@H](O)[C@]4(C)[C@@H]2C[C@H](O)[C@@H]1[C@H]3O,?,4.5µM*,4%,-17%,?
COc1ccc(C)cc1Nc1n[n+](-c2ccccc2)c(-c2cc(OC)c(OC)cc2Br)s1,-21%,?,3%,-4%,?
CCCCC(CC)COC(=O)c1ccc(N(C)C)cc1 (configuration not stated),-7%,-17%,-5%,-3%,2%
Cc1nc2c(o1)C(=O)c1ccccc1C2=Nc1ccccc1,2.5µM*,2.8µM*,.,.,.
CN(C)c1ccc(Nc2nc(N)c3ccccc3n2)cc1,?,-27%,-13%,-22%,-11%
O=C(Nc1cccc([N+](=O)[O-])c1)c1cc2ccccc2cc1O,?,?,-6%,13µM*,0%
